The text below walks through data of PubChem BioAssay.

SMILES strings stand for the structures. Values joined by “and” are separate entries in the source; they are usually repeats but may differ in a detail not shown here. Identical values can stand only once. Results filed as inconclusive are left out. More than one record can exist for a structure, and the calls need not agree. Active and inactive are the calls of the source. Unless noted, no rule for the calls is given here.

Assay [1] can be described thus: GFP-Q80 aggregate reduction, neuronal-like cells, cell-based, NGF-treated PC12, GFPQ80 (AID 1614).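 Also: lower means fewer inclusions and 0 means no inclusions at all.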 The following applies: PC12 NGF-treated GFP-polyQ80 inclusion reduction.
Assay [2] can be described thus: compounds altering circadian rhythm period length – cell-based, LOPAC library, luminescence reporter (AID 2774).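 Also: values are relative to mean of DMSO wells on each plate.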 The conditions noted are these: circadian reporter cells, at 7 µM, actives lie on both sides.
Assay [3] relates to Hepatitis C virus NS3 helicase. Put plainly: blockers of NS3h binding to ssDNA – biochemical, fluorescence polarization, LOPAC1280 library, primary screen (AID 687035; in the data active = inhibition above about 37%). The following applies: Purified HCV NS3 helicase, Cy5-dT15 ssDNA binding fluorescence polarization; stronger effect = higher value; concentration not given here. (In general: In fluorescence polarisation assays a small probe gives low polarisation when free and higher when bound to something large.)

A short description of assay [4]: compounds altering Cy5-DNA-NS3h complex signal – biochemical, LOPAC1280, artefact control for HCV NS3 helicase inhibitor project (AID 687037). The conditions noted are these: Cy5-DNA-NS3h complex fluorescence interference counterscreen.
The nature of assay [5]: signal quenchers or enhancers, Cy5 substrate/SSB – biochemical, NIH Clinical Collection, E. coli SSB, artefact control for HCV NS3 helicase inhibitor project (AID 743268). The following applies: Cy5-oligo bound E. coli SSB, fluorescence interference.
Assay [6] concerns Hepatitis C virus NS3 helicase. Description: blockers of NS3h binding to DNA – biochemical, fluorescence polarization, NIH Clinical Collection, primary screen (AID 743270). The following applies: NS3 helicase binding to Cy5-dT15 DNA, stronger effect = higher value, concentration not given here.
Assay [7] addresses Single-stranded DNA-binding protein (Escherichia coli (strain K12)) (UniProt P0AGE0). Put plainly: SSB-ssDNA binding inhibitors – biochemical, fluorescence polarization, NIH Clinical Collection, counter-screen for HCV NS3 helicase inhibitor project (AID 743271; in the data active = inhibition above about 28%). The following applies: E. coli SSB-DNA binding, stronger effect = higher value, concentration not given here.
A short description of assay [8]: compounds distorting NS3 helicase fluorescence signal – biochemical, NIH Clinical Collection, artefact control for HCV NS3 helicase inhibitor project (AID 743272).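 Also: HCV NS3 helicase with a Cy5 labelled single stranded DNA probe.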 The conditions noted are these: fluorescence interference counterscreen, HCV NS3 helicase assay; stronger effect = lower value. For orientation: Counterscreens check selectivity or assay interference.
The test system of assay [9] is Aerobactin synthetase IucA (Klebsiella pneumoniae). Description: inhibition of K. pneumoniae IucA enzyme – biochemical, Tocris library, absorbance (AID 1345561).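 Also: 100% = enzyme without compound and 0% = no enzyme.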 The following applies: purified IucA enzyme assay, absorbance (OD) read-out; stronger effect = lower value;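 tested at 8 µM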.
Assay [10] in a line: viability loss in pontine glioma line – cell-based, SU-DIPG-XIII, MIPE4.0, CellTiter-Glo, qHTS, dose response (AID 1347061; cut-off not given, nearly all actives have AC50 up to about 37 µM;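 also: cells exposed to compound for 48 hours before readout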). The following applies: CellTiter-Glo ATP luminescence. For orientation: Cellular ATP, detected with luciferase, serves as a proxy for viable cell number.
A short description of assay [11]: blockers of cellular phospholipid synthesis – cell-based, LOPAC library, screen 4, primary screen (AID 1347384). The conditions noted are these: animal cells, phospholipid biosynthesis inhibition screen; at 10 µM.
The nature of assay [12]: viability loss in pontine glioma line – cell-based, SU-DIPG-XVII, MIPE5.0, CellTiter-Glo, qHTS, dose response (AID 1347060; cut-off not given, nearly all actives have AC50 up to about 26 µM;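 as to AC50: cells exposed to compound for 48 hours before viability readout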). The following applies: CellTiter-Glo ATP luminescence.
Assay [13] is described as follows: viability loss in pontine glioma line – cell-based, SU-DIPG-XIII, MIPE5.0, CellTiter-Glo, qHTS, dose response (AID 1347064; cut-off not given, nearly all actives have AC50 up to about 23 µM;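 as to AC50: cells exposed to compound for 48 hours before the viability read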). The following applies: CellTiter-Glo ATP luminescence.
A short description of assay [14]: viability loss in pontine glioma line – cell-based, SU-DIPG-XXV, MIPE5.0, CellTiter-Glo, qHTS, dose response (AID 1347065; cut-off not given, nearly all actives have AC50 up to about 26 µM;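 also: cells exposed to compound for 48 hours before ATP readout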). The conditions noted are these: CellTiter-Glo ATP luminescence.
Assay [15] can be described thus: JHH-DIPG-1 glioma cell viability, MIPE5.0 library, CellTiter-Glo luminescence, qHTS (AID 1347067; cut-off not given, nearly all actives have AC50 up to about 26 µM;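 also: cells exposed to compound for 48 hours before readout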). The conditions noted are these: JHH-DIPG-1 glioma viability, CellTiter-Glo ATP luminescence.
Assay [16] is described as follows: galactose survival enhancers in mitochondrial complex I cybrids – cell-based, galactose medium, ATP luminescence, primary screen (AID 1645843;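 active = z-score of at least 1.8 in each of two replicates, scored against plate mean and spread of sample wells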;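 also: positive z means more ATP and so rescue of galactose-driven cybrid death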). The following applies: complex I mutant cybrid cells, 72 h, stronger effect = higher value.
A short description of assay [17]: growth inhibition, MDA-MB-436, cell-based, BGB or cisplatin combos, synergistic combos for chromothripsis tumors (AID 1671458).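 Also: cells exposed for 96 hours; 0% = vehicle DMSO and 100% = killing by high DMSO.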 The conditions noted are these: MDA-MB-436 breast carcinoma growth inhibition, drug combinations, stronger effect = higher value.
Assay [18] is described as follows: BT084 cell growth, single and combined drugs, ICGC_MB145, cisplatin and BGB IC40 combos (AID 1671461; in the data active = inhibition above about 80%;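 also: cells exposed to drugs for 96 hours; 0% = vehicle DMSO and 100% = high DMSO full killing control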). The conditions noted are these: BT084 medulloblastoma cells, drug combinations, stronger effect = higher value.
Assay [19] in a line: RCMB18 cell growth, single agent and combined, cisplatin and BGB IC40 combos (AID 1671462; in the data active = inhibition above about 80%;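 also: cells exposed to compound for four days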). The following applies: RCMB18 medulloblastoma cells, stronger effect = higher value.
Assay [20] is described as follows: growth inhibition of DIPG cells – cell-based, MIPE5.0 library, qHTS (AID 1347068; cut-off not given, nearly all actives have IC50 up to about 30 µM). The following applies: SU-DIPG-XXV viability.

As usually defined, the inhibition is the relative decrease from the control value, in per cent. For orientation: remaining activity means the signal under treatment as a percentage of the control signal. `Clc1cccc(Cl)c1NC1=NCCN1`: in assay [1], the inclusion score is 2. The period change in [2] is 0.005 h (inactive). In addition, the inhibition is -4% (inactive) in assay [3], -2.77% (inactive) in assay [6] and -2.41% (inactive) in [7]. In addition, in assay [4], the fluorescence ratio (interference) was 1 (inactive). Moreover, the fluorescence ratio was 1.05 (inactive) in [5] and 1.02 (inactive) in assay [8]. The remaining activity in assay [9] was 106% (inactive). The compound was called inactive in assay [10] and in assay [11].

Broadly, the AC50 is the concentration at which the activity in the assay is half-maximal. As to `CCN(CC)CCCC(C)Nc1c2ccc(Cl)cc2nc2ccc(OC)cc12` (configuration not stated), the period change in assay [2] is 0.21 h (inactive). The inhibition is 1% (inactive) in [3]; 4.39% (inactive) in [17] (at 0.5 µM); -0.472% in [17] (measured here: BGB combination, at 0.5 µM); 95.8% in assay [17] (measured here: BGB combination, at 5 µM); -17.3% in assay [17] (measured here: cisplatin combination, at 0.5 µM); 98% in assay [17] (measured here: cisplatin combination, at 5 µM). In addition, the inhibition in [18] (at 0.5 µM) was 1.42% (inactive); in assay [18] (cisplatin combination, at 0.5 µM), -5.45%; in assay [18] (cisplatin combination, at 5 µM) it was 99.5%; in assay [18] (measured here: BGB IC40 combination 0.05 uM, at 0.05 µM) it was -3.72%; in assay [18] (single agent, at 5 µM) it was 105%; in [19] (at 0.5 µM) it was -4.03% (inactive). In addition, the inhibition in assay [19] (cisplatin combo, at 5 µM) is 92.9%; in assay [19] (measured here: BGB IC40 combination, at 0.05 µM), -9.76%; in [19] (measured here: combination with cisplatin, at 0.5 µM) it was -29.6%; in [19] (single agent, at 5 µM), 73.4%. Besides, in assay [4], the fluorescence ratio (interference) is 1 (inactive). Also, the AC50 is 8.33 µM (active) in [12], 8.33 µM (active) in assay [13], 11.8 µM (active) in assay [14] and 11.8 µM (active) in assay [15]. In addition, the call in [11] was inactive. Besides, the z-score in assay [16] was -1.35 (inactive) and -2.13 (inactive).

As to `CN1C(C(=O)Nc2ccccn2)=C(O)c2ccccc2S1(=O)=O`, the inclusion score in assay [1] amounted to 2. In addition, the period change in [2] is -0.07 h (inactive). Further, the results for the inhibition in [3], in [6] and in [7] were -1% (inactive), 1.98% (inactive) and 1.44% (inactive), respectively. For the same compound, the fluorescence ratio (interference) in assay [4] was 1 (inactive). Further, the fluorescence ratio is 1.01 (inactive) in [5] and 0.98 (inactive) in assay [8]. In addition, the remaining activity in [9] was 127% (inactive). Moreover, the outcome in assay [12], in [10], in assay [13], in [14], in [15] and in assay [20] was inactive. The outcome in [11] was inactive.

In the case of `Oc1ccc(/C=C/c2cc(O)cc(O)c2)cc1`, in assay [2], the period change was -0.215 h (inactive). In addition, the inhibition was -3% (inactive) in [3], -2.84% (inactive) in assay [6] and -2.76% (inactive) in [7]. For the same compound, in [4], the fluorescence ratio (interference) was 1 (inactive). Also, the fluorescence ratio in assay [5] is 0.95 (inactive); in [8], 0.93 (inactive). In addition, the remaining activity in assay [9] is 117% (inactive). The call in assay [13], in assay [15] and in assay [11] was inactive. Moreover, the z-score in [16] is 2.52 (active) and 1.26 (inactive).

For the compound `O=C1CCC(N2C(=O)c3ccccc3C2=O)C(=O)N1` (configuration not stated), the inclusion score in assay [1] was 2. Further, the period change in [2] is 0.105 h (inactive). Besides, the inhibition in assay [3] is -6% (inactive); in assay [6] it was -1.36% (inactive); in assay [7] it was -1.24% (inactive). In addition, the fluorescence ratio (interference) in assay [4] is 1 (inactive). In addition, the figures for the fluorescence ratio in assay [5] and in assay [8] were 1.04 (inactive) and 0.99 (inactive), respectively. The remaining activity in assay [9] is 108% (inactive). Besides, the result in [10], in [15], in [20] and in assay [11] was inactive.

Take `Cc1noc(NS(=O)(=O)c2ccc(N)cc2)c1C`: the inclusion score in assay [1] is 2. Also, in assay [9], the remaining activity was 91.4% (inactive). Moreover, the compound was called inactive in assay [10]. Also, in [16], the z-score was -0.585 (inactive) and 0.925 (inactive).

Turning to `N=C(N)c1ccc(OCCCCCOc2ccc(C(=N)N)cc2)cc1`, in assay [14], the AC50 was 11.8 µM (active). Besides, in assay [11], the result was inactive. Moreover, the z-score in assay [16] is -0.685 (inactive).

`NC12CC3CC(CC(C3)C1)C2` registered an inclusion score in assay [1] of 2. Further, the period change in [2] is -0.05 h (inactive). The inhibition in [3] is -1% (inactive); in [6], -0.45% (inactive); in assay [7] it was -1.24% (inactive). Further, the fluorescence ratio (interference) in [4] was 0.9 (inactive). Also, the fluorescence ratio in assay [5] is 0.99 (inactive); in assay [8], 0.97 (inactive). The result in assay [12], in [13], in assay [15], in assay [20] and in assay [11] was inactive. Besides, in [16], the z-score was 0.28 (inactive) and 0.225 (inactive) and 0.335 (inactive).
